Measurements reported in PubChem BioAssay.
The source made the active and inactive calls.

Assays:
[1] = small molecules captured by biotinylated probe aFSTL3 – biochemical, small-molecule microarray, fluorescence 635/667, stem cell growth factor project, primary screen (AID 1064); settings: higher = more signal;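 also: measures binding of the biotinylated anti-FSTL3 antibody to printed compounds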
[2] = binders from COS7 lysate, DM2A8 probe, primary screen, torsin A project, cell lysate, small-molecule microarray, fluorescence 635/667 (AID 1065); settings: higher = more signal, COS7 lysate expressing mutant human TOR1A
[3] = small molecules captured by biotinylated probe aFGF2 – biochemical, small-molecule microarray, fluorescence 635/667, stem cell growth factor project, primary screen (AID 1067); settings: higher = more signal;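 also: measures binding of biotinylated aFGF2 protein to printed compounds on slides; z-score merges feature fluorescence and signal-to-noise across triplicate slides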
[4] = small molecules captured by biotinylated probe aFGF10 – biochemical, small-molecule microarray, fluorescence 635/667, stem cell growth factor project, primary screen (AID 1071); settings: higher = more signal;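 also: score merges 667 nm spot intensity and signal to noise from triplicate slides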
[5] = biological target: Neurogenic locus notch homolog protein 2 (Homo sapiens) (UniProt Q04721); test: small molecules binding Notch2 protein – biochemical, small-molecule microarray, 635 nm fluorescence, stem cell growth factors, primary screen (AID 1073); settings: higher = more signal
Chain of Neurogenic locus notch homolog protein 2 (Homo sapiens) (Q04721 whole entry, looked up, canonical isoform): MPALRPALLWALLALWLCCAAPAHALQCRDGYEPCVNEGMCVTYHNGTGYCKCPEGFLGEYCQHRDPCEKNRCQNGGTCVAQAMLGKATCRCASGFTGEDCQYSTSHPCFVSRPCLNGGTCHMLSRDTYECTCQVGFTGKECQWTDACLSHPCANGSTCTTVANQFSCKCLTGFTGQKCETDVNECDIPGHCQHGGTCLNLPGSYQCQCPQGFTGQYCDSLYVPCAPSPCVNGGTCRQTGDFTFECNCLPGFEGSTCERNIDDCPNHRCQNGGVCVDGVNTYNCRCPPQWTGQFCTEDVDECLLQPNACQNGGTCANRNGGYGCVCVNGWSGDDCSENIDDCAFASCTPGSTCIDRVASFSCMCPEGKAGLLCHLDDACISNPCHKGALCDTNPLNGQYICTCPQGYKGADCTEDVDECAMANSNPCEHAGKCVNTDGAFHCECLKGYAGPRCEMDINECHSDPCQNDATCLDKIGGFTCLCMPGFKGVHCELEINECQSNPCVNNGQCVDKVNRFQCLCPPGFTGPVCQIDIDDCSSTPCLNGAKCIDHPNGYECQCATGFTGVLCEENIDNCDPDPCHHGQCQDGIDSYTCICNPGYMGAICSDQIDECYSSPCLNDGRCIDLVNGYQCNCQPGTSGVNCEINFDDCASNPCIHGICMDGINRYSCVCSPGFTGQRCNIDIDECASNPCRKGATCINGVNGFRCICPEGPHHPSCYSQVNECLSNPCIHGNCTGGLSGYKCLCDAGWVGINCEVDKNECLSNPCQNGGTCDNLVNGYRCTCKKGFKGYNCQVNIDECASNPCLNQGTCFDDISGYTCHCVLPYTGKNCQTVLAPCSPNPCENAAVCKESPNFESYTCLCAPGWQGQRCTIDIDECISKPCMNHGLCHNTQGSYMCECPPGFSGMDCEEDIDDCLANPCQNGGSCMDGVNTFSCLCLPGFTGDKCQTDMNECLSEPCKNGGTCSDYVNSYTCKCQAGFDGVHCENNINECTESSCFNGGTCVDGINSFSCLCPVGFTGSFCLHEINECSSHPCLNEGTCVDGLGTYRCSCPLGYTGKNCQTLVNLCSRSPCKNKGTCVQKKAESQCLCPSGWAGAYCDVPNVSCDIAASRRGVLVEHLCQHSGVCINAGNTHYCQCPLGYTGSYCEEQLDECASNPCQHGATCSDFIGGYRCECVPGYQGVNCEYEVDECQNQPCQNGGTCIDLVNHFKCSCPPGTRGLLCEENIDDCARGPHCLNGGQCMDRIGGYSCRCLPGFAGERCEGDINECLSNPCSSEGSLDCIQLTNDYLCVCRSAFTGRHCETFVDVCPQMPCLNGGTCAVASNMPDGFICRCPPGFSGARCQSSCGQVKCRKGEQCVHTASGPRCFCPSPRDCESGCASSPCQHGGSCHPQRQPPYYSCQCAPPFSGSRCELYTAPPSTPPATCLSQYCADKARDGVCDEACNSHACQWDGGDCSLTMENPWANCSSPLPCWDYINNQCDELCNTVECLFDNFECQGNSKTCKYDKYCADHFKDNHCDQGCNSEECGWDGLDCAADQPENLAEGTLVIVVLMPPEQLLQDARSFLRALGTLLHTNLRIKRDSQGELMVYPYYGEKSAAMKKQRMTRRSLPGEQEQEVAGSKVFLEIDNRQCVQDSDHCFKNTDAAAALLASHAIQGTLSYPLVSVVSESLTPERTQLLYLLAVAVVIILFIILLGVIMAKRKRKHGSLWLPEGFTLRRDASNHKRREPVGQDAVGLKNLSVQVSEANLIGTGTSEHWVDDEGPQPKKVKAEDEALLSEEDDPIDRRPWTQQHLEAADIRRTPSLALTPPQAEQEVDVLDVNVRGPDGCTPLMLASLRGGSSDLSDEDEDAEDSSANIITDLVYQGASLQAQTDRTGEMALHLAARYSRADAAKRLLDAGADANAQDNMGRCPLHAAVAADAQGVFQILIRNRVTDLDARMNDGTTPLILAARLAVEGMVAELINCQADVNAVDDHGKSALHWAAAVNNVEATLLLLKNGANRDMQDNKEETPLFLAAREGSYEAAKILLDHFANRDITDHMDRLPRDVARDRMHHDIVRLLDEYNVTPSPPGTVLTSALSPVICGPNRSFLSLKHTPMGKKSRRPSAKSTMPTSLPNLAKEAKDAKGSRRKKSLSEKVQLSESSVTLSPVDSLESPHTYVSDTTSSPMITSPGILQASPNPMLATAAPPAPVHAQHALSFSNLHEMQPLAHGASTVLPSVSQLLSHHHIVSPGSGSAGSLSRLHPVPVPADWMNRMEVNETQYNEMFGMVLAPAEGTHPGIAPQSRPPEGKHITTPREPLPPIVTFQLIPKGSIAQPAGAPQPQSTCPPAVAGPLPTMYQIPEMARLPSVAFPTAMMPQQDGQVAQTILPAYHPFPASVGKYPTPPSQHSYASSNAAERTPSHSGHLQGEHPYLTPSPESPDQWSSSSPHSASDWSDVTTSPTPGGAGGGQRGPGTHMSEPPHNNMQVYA

[6] = biological target: Pro-neuregulin-1, membrane-bound isoform (Homo sapiens) (UniProt Q02297); test: small molecules binding neuregulin-1 protein – biochemical, small-molecule microarray, fluorescence 635/667, psychiatric disease protein project, primary screen (AID 1075); settings: NRG1 binding, 635 nm fluorescence, higher = more signal;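 also: score combines 667 nm spot fluorescence with signal to noise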
Chain of Pro-neuregulin-1, membrane-bound isoform (Homo sapiens) (Q02297 whole entry, looked up, the tested form may be a part, canonical isoform): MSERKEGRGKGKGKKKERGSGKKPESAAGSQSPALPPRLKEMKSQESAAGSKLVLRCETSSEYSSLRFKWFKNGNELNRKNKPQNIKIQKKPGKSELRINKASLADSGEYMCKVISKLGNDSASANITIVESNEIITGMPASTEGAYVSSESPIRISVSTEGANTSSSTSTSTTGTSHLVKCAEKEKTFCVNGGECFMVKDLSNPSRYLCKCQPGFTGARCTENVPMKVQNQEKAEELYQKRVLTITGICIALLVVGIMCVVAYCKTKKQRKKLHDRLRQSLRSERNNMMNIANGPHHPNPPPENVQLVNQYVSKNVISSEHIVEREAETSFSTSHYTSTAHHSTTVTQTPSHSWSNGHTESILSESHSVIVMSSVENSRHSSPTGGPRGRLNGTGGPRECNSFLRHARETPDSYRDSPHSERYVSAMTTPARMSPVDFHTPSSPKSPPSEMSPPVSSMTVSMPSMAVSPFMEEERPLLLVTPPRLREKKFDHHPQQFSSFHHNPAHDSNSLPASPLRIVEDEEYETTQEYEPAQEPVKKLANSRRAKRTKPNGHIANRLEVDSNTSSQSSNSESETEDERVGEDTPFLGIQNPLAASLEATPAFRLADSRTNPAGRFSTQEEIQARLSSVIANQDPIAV

[7] = tested on: Neuregulin-1 EGF-like domain; test: small molecules binding NRG1 EGF domain – biochemical, small-molecule microarray, 635 nm fluorescence, primary screen (AID 1081); settings: higher = more signal;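 also: binding of the protein to compounds printed on small-molecule microarray slides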
[8] = FRG1 expression reporter modulators in myotubes – cell-based, C2C12 myotubes, firefly/Renilla luciferase, luminescence, FRG1 inhibition for FSHD, primary screen (AID 1084); settings: FRG1 promoter luciferase, higher = more signal, called active from +8 up or from −8 down
[9] = small molecules captured by biotinylated probe aFST – biochemical, small-molecule microarray, fluorescence 635/667, stem cell growth factor project, primary screen (AID 1086); settings: higher = more signal;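 also: score merges 667 nm fluorescence with signal-to-noise of each printed compound spot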
[10] = binders of probe aHhip on microarray, primary screen, stem cell growth factor project, biochemical, small-molecule microarray, fluorescence 635/667 (AID 1087); settings: higher = more signal;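 also: score merges spot fluorescence at 667nm with spot signal to noise ratio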
[11] = tested on: PRMT1 (protein arginine N-methyltransferase 1); test: small molecules binding arginine methyltransferase PRMT1 – biochemical, small-molecule microarray, 635 nm fluorescence, primary screen (AID 1088); settings: higher = more signal;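 also: binding of Prmt1 protein to compounds spotted on small-molecule microarray slides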
[12] = growth effects on S. cerevisiae YJM789 – YJM789 clinical isolate, OD600, 24 h, basal, primary screen (AID 1089); settings: higher = more signal, called active from +8 up or from −8 down;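 also: growth of clinical yeast isolate S. cerevisiae YJM 789 seeded 1000 cells per well; test concentration not given here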
[13] = S. pombe growth modifiers, basal conditions – strain 972, OD600, 24 h, no modulator, primary screen (AID 1090);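 also: basal condition with compound alone and no growth modifier present; test concentration not given here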; settings: S. pombe 972 growth, higher = more signal, called active from +8 up or from −8 down
[14] = budding yeast growth modifiers under rapamycin – strain BY4716, OD600, 96 h, primary screen (AID 1091); also: test concentration not given here; settings: S. cerevisiae BY4716 + rapamycin, higher = more signal, called active from +8 up or from −8 down
[15] = biological target: Torsin-1A-interacting protein 2 (Homo sapiens) (UniProt Q8NFQ8); test: small molecules binding lysate-expressed LULL1 – cell lysate, human LULL1 lysate, 635/667 nm fluorescence, primary screen (AID 1092); settings: small-molecule microarray, hLULL1 lysate binding, 635 nm fluorescence; higher = more signal;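 also: probe is lysate of COS7 cells overexpressing human LULL1; score merges per-feature 667 nm fluorescence with signal-to-noise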
Chain of Torsin-1A-interacting protein 2 (Homo sapiens) (Q8NFQ8 whole entry, looked up): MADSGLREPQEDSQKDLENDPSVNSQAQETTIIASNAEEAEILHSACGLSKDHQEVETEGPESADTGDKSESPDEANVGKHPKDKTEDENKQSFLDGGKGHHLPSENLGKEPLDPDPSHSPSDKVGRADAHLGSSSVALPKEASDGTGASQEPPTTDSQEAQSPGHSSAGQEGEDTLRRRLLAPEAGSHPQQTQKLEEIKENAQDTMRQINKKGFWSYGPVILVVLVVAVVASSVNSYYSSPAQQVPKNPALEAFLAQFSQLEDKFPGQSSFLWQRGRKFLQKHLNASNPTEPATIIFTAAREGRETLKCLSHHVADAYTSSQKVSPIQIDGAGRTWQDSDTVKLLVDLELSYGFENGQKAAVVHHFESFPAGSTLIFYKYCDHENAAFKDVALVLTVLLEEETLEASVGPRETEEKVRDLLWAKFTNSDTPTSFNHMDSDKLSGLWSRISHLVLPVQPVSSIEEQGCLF

[16] = optical density change of DRC41 E. coli – strain DRC41, OD650, 24 h, E. coli filamentation project, primary screen (AID 1093);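 also: MC1000 strain lacking acrAB efflux and sulA so SOS filamentation is blocked; test concentration not given here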; settings: E. coli DRC41 growth, higher = more signal, called active from +8 up or from −8 down
[17] = probe aLefty2 binding to arrayed compounds – biochemical, biotinylated probe, 635/667 nm fluorescence, primary screen (AID 1094); settings: small-molecule microarray, higher = more signal;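 also: score merges spot fluorescence near 667 nm with spot signal-to-noise ratio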
[18] = tested on: Noggin (protein binding on small-molecule microarray); test: small molecules binding Noggin protein – biochemical, 635/667 nm fluorescence, primary screen (AID 1095); settings: 635 nm fluorescence, higher = more signal;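 also: score merges 667 nm feature fluorescence with signal to noise over triplicate slides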
[19] = biological target: Neurogenic locus notch homolog protein 3 (Homo sapiens) (UniProt Q9UM47); test: small molecules binding NOTCH3 protein – biochemical, 635/667 nm fluorescence, primary screen (AID 1096); settings: small-molecule microarray, 635 nm fluorescence, higher = more signal
[20] = probe aEGFR binding to arrayed compounds – biochemical, biotinylated probe, 635/667 nm fluorescence, primary screen (AID 1097); settings: small-molecule microarray, higher = more signal;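 also: probe is a biotinylated anti-EGFR antibody binding compounds printed on slides; score combines fluorescence near 667 nm and signal to noise of each spot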

Structure (SMILES)	composite z-score [1]	composite z-score [2]	composite z-score [3]	composite z-score [4]	composite z-score [5]	composite z-score [6]	composite z-score [7]	z-score [8]	composite z-score [9]	composite z-score [10]	composite z-score [11]	z-score [12]	z-score [13]	z-score [14]	composite z-score [15]	z-score [16]	composite z-score [17]	composite z-score [18]	composite z-score [19]	composite z-score [20]
C=CCC(OC(C)=O)[C@@H]1[C@@H](N(Cc2cccc3ccccc23)C(=O)Cc2ccc(OC)cc2)c2cc(OCCCO)ccc2N1C(=O)Cc1ccc2ccccc2c1 (stereo not given in full)	-0.289	-0.176	-0.14	0.184	-0.529	0.906	-0.29	-1.77 (inactive)	0.165	-0.364	0.402	-0.0978 (inactive)	0.374 (inactive)	-1.51 (inactive)	0.574	-0.079 (inactive)	-0.0911	0.656	-0.87	-0.0828
COc1ccc(C(=O)Nc2ccc3c(c2)[C@@]2(O[C@H](CCO)[C@@H]([Si](C)(C)c4ccc(OC)cc4)[C@@H]2C)C(=O)N3Cc2ccccc2)cc1	-0.122	0.143	-0.0333	-0.0652	0.562	0.929	1.07	-3.68 (inactive)	0.154	0.2	1.28	-0.0565 (inactive)	-4.96 (inactive)	2.7 (inactive)	1.94	0.629 (inactive)	-0.0124	1.32	0.742	-0.0828
CCOC(=O)C1=CC[C@@H](c2ccc(OC)cc2)N(S(=O)(=O)c2ccc(C)cc2)[C@H]1CC	-0.295	0.495	-0.067	0.398	1.66	1.13	1.11	-3.47 (inactive)	1.14	-0.0645	1.56	-1.48 (inactive)	0.971 (inactive)	0.879 (inactive)	3.05	0.66 (inactive)	0.0319	0.0635	1.08	-0.0157
C=CCOC(=O)[C@@H]1[C@H]2C(=O)O[C@H](c3ccccc3)[C@H](c3ccccc3)N2[C@H](c2ccc(OCCOC(=O)[C@H]3C[C@H]4C(=O)N5CCC[C@H]5C(=O)N4[C@H]3c3cccc(OCCO)c3)cc2)[C@@]12C(=O)Nc1ccc(I)cc12	-0.0333	0.546	-0.0538	0.441	0.596	0.499	1.2	1.67 (inactive)	0.182	-0.0767	1.53	1.3 (inactive)	2.38 (inactive)	4.79 (inactive)	1.6	-0.333 (inactive)	-0.0125	1.52	1.11	0.0238
COC(=O)[C@@]1(Cc2ccc(OC)cc2)[C@H]2c3cc(C(=O)N4CCCC4)n(Cc4ccc(Cl)c(C(F)(F)F)c4)c3C[C@H]2CN1C(=O)c1ccccc1	0.608	0.673	0.243	0.437	1.64	2	0.605	-2.87 (inactive)	1.53	0.132	1	-1.21 (inactive)	1.37 (inactive)	0.509 (inactive)	3.59	-0.304 (inactive)	0.711	-0.109	1.03	0.0788
O=C1C2C=CC(C(O)c3cccs3)N(Nc3ccc([N+](=O)[O-])cc3)C2C(=O)N1c1ccccc1 (stereo not given)	0.102	-0.0628	0.0543	0.362	1.19	1.67	1.23	1.05 (inactive)	0.611	0.154	0.32	-0.198 (inactive)	1.14 (inactive)	1.88 (inactive)	2.98	-0.0849 (inactive)	-0.0636	-0.13	0.788	-0.0947
C=CCC(OC(C)=O)[C@@H]1[C@@H](N(Cc2cccc3ccccc23)C(=O)c2ccc(-c3ccccc3)cc2)c2cc(OCCCO)ccc2N1C(=O)Cc1ccc2ccccc2c1 (stereo not given in full)	-0.141	0.14	-0.0171	-0.272	0.07	0.022	-0.374	-0.94 (inactive)	0.481	-0.134	0.157	-0.616 (inactive)	0.072 (inactive)	-0.26 (inactive)	0.893	-0.741 (inactive)	-0.145	-0.109	0.397	-0.112
COC(=O)c1cccc([C@H]2OC(=CC(=O)OC(C)C)C[C@@H](c3cccc(C(=O)OC)c3)O2)c1	-0.3	2.67	0.357	1.14	1.08	1.4	1.12	0.946 (inactive)	0.902	-0.289	1.55	-0.132 (inactive)	-2.24 (inactive)	-1.39 (inactive)	3.6	-0.259 (inactive)	0.272	1.22	0.974	0.0297
Cc1ccccc1C(O)C1C=CC2C(=O)N(c3ccccc3)C(=O)C2N1Nc1ccccc1 (stereo not given)	0.457	0.573	0.133	1.15	1.61	2.18	1.31	-1.78 (inactive)	1.06	0.0741	1.53	0.555 (inactive)	0.828 (inactive)	0.0369 (inactive)	3.42	-0.555 (inactive)	0.307	0.219	1.03	0.183
C[C@@H]1ON(c2ccc(I)cc2)[C@H](c2cccc(NC(=O)OCC3c4ccccc4-c4ccccc43)c2)[C@H]1C(=O)N1C(=O)OC[C@H]1Cc1ccccc1	-0.162	0.382	-0.132	0.15	0.524	0.608	0.0222	0.108 (inactive)	0.0393	0.132	0.908	0.882 (inactive)	0.534 (inactive)	1.33 (inactive)	0.77	1.28 (inactive)	0.437	0.493	0.893	0.0773
